Screens as filed in PubChem.
CYP2C19 inhib: human CYP2C19 inhibition; actives 21% (n = 96,000); inhibition, % at 5 µM; CYP2C19 Supersomes, luciferin-H EGE luminescence, 30 min; AID 778; P33261;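 active means CYP2C19 inhibition above a set limit at 5 µM in the primary screen, cut at about 50% in these data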;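 further: plate controls were negative control wells for no effect and 2.5 mM tranylcypromine positive control for full effect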
CYP2C19 activ: activators of human cytochrome P450 2C19; P33261; recombinant CYP2C19, luciferin-H EGE luminescence; active compounds read high; 0 = fully inhibited enzyme, 1 = untreated enzyme; AID 1025; activation factor at 5 µM; 96,000 tested, under 10 active;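 active means activation factor of at least 2 at 5 µM in the primary screen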;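 further: 0 = wells with 2.5 mM tranylcypromine and 1 = vehicle-only wells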
PLAP activator: human PLAP activation; purified PLAP enzyme, luminescent substrate read-out; active compounds read high; activation fold at 20 µM; actives 1.2% (n = 96,000); AID 696; in the data active means activation fold above about 2
Target sequence (P05187 whole entry, looked up): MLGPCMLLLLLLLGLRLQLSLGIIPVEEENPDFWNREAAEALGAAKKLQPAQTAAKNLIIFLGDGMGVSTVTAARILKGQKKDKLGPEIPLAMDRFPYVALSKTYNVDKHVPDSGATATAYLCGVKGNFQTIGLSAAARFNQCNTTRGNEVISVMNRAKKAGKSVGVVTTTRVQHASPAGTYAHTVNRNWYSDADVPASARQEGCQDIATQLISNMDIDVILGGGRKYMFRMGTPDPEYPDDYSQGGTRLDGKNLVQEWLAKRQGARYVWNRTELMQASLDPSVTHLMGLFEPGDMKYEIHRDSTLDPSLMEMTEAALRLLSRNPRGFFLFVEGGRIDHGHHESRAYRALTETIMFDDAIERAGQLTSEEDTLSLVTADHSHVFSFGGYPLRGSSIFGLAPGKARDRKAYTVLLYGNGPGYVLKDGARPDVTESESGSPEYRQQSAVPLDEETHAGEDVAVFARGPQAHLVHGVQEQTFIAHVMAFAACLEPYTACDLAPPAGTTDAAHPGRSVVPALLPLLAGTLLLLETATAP
CYP2C9 act: activators of human CYP2C9 | P11712 | recombinant CYP2C9, luciferin-H conversion, luminescence; active compounds read high; factor 1 = untreated enzyme, 0 = blocked | activation factor at 5 µM | actives 1.4% (n = 96,000);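 active means activation factor of 2 or more for CYP2C9 at a 5 µM dose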;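 further: 0 = sulfaphenazole-blocked wells and 1 = vehicle-only wells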
CYP2C9 inhib: inhibitors of human CYP2C9; P11712; CYP2C9 Supersomes, luciferin-H conversion, luminescence; inhibition, % at 5 µM; actives 20% (n = 96,000); AID 777;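 active means blocking of liver enzyme CYP2C9 beyond about 50% at 5 µM, limit read from the data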
Numbers without * were called inactive. In the library only some 31% were active in any assay of this set; here they are far more common.

SMILES	CYP2C19 inhib	CYP2C19 activ	PLAP activator	CYP2C9 act	CYP2C9 inhib
CC(=O)Nc1ccccc1OP1(=O)COc2ccccc2OC1	2	1	1	1	-1
Cc1ccc(Cn2nnnc2CN2CCC(n3nnc4cc(C(F)(F)F)ccc43)CC2)cc1	35	0.7	1.4	0.3	73*
O=C(CNC(=O)c1ccccc1)Nc1ccc(Br)cc1C(=O)c1ccccc1	47	0.5	0.8	0.8	22
Cn1cccc1CNCCc1ccccc1	34	0.7	1	1	3
Cc1ccccc1C1=NCC(=O)N(CC(=O)NCc2ccco2)c2sc3c(c21)CCCC3	66*	0.3	1.5	0.2	84*
O=C1NC(=O)N(CCNc2ncc(C(F)(F)F)cc2Cl)C(=O)C1/C=N/OCc1c(F)cccc1Cl (stereo not given)	19	0.8	1.1	0.5	48
O=c1cccc2n1CC1CC2CN(Cc2c(F)cccc2Cl)C1 (stereo not given)	99*	0	1.4	0.4	55*
CC(C)(C)NC(=O)Cn1cc(C(=O)c2ccccc2F)c2ccccc21	38	0.6	0.8	0.6	38
CCCc1nc2ccccc2c(=O)n1-c1ccccc1OC	23	0.8	0.8	0.9	9
Cc1ccc(-c2cc(C(F)F)n3ncc(C(=O)N4CCC5(CC4)OCCO5)c3n2)cc1	5	1	1.8	0.5	47
CN(C)CCN=Cc1c(O)n(-c2cccc3ccccc23)c(=O)[nH]c1=O	1	1	0.9	1	1
CCC(=NCCCN(C)C)c1c(O)n(-c2ccc(OC)cc2)c(=O)[nH]c1=O	-18	1.2	1	1.1	-9
CCCC12CN3CN(C1)CC(CCC)(C3)C2O (stereo not given)	-6	1.1	1.1	1	-3
O=c1c2ccccc2nc(-c2cccs2)n1-c1ccccc1	22	0.8	0.9	0.7	33
Cn1c(=O)cc(OCC(=O)N2CCN(Cc3ccc4c(c3)OCO4)CC2)c2ccccc21	55*	0.5	1.5	0.3	72*
Clc1cccc(Cl)c1CN1CCN(c2ccccc2)CC1	95*	0	0.7	0.6	38
COc1ccc(CNCC(=O)N2CCC3(CC2)OCCO3)cc1	30	0.7	0.7	1	-4
COc1cccc(N2CCN(Cc3ccc(Cl)cc3)CC2)c1	88*	0.1	1.5	0.3	72*
Cc1cccc(-c2nc3ccccc3c(=O)n2-n2cccc2)c1	45	0.5	1.1	0.5	48
COc1ccc2c(c1)c(C(=O)CN1CCC3(CC1)OCCO3)c(C)n2Cc1ccccc1	15	0.8	1.5	0.8	16
Cn1c2ccccc2c2c(C(=O)N3CCC4(CC3)OCCO4)cn(C3CCCCC3)c(=O)c21	51*	0.5	1.5	0.3	69*
O=C(c1cccn2c(=O)c3ccc(Cl)cc3nc12)N1CCC2(CC1)OCCO2	14	0.9	1.2	0.9	14
O=C(C1CC(=O)N(c2ccc(F)c(Cl)c2)C1)N1CCC2(CC1)OCCO2 (stereo not given)	18	0.8	1	1	-2
O=C1NC(=O)C2(C(=O)N1)C(c1ccc(F)cc1)NC(=S)NC2c1ccc(F)cc1 (stereo not given)	-8	1.1	0.9	1.1	-12
CCCCn1c(O)c(C(C)=NC(C)c2ccccc2)c(=O)[nH]c1=O (stereo not given)	54*	0.5	1	0.2	77*
SMILES	CYP2C19 inhib	CYP2C19 activ	PLAP activator	CYP2C9 act	CYP2C9 inhib
CCC(=NCCCn1ccnc1)c1c(O)n(Cc2ccccc2)c(=O)[nH]c1=O	94*	0.1	2.1*	0	97*
COP(=O)(OC)C1(Nc2ccc(C)cc2)CCCCC1	83*	0.2	1.2	0.7	33
CN1CCN(C(=O)COc2ccc3ccccc3c2Br)CC1	66*	0.3	1.3	1.3	-26
CCc1nc2ccccc2c(=O)n1-c1ccc2ccccc2c1	93*	0.1	0.8	0.9	12
O=C(O)C1CN2CCC1CC2 (stereo not given)	-4	1	0.9	1.1	-14
O=C(CN1C(=O)CCSc2ccccc21)N1CCC2(CC1)OCCO2	4	1	1	1.1	-12
Cc1cccc(CN2CCN(CC(=O)N3CCC4(CC3)OCCO4)C2=O)c1	0	1	1.6	0.9	11
CCOP(=O)(OCC)C(c1ccccc1)N(C)C=O (stereo not given)	4	1	0.9	0.9	8
CCCCc1nc2ccccc2c(=O)n1-c1ccccc1O	54*	0.5	1	0.8	24
COCCOC(=O)C1=C(N)Oc2c(c(=O)oc3ccccc23)[C@@]12C(=O)Nc1ccccc12	-2	1	1.1	0.2	81*
CCCCCSc1cc(OC)c(CCNC)cc1OC	62*	0.4	1.1	0.9	11
C=CCn1c(O)c(C(CC)=Nc2ccc(N(CC)CC)cc2)c(=O)[nH]c1=O	-6	1.1	0.9	1	2
C=CCn1c(O)c(C(CC)=NC(C)c2ccccc2)c(=O)[nH]c1=O (stereo not given)	66*	0.3	1.1	0.4	63*
CC(NCc1ccccc1Cl)C(O)c1ccccc1 (stereo not given)	96*	0	1	1	1
CC(=O)OC1N=C(c2ccc(Cl)cc2)c2cc(Br)ccc2NC1=O (stereo not given)	27	0.7	1.4	1.1	-8
CCC(=NC1CC1)c1c(O)n(C2CCCCC2)c(=O)[nH]c1=O	99*	0	1.1	1	2
COC(=O)C(O)(c1cn(C)c2ccccc12)C(F)(F)F (stereo not given)	6	0.9	0.9	2.8*	-180
CCC(=O)c1cn(Cc2ccc(C#N)cc2)c2ccccc12	39	0.6	1.1	0.6	44
CCOC(=O)c1c(C)n(Cc2ccccc2)c2ccc(OCC(O)Cn3nc(C)nc3C)cc12 (stereo not given)	54*	0.5	1.6	0.4	62*
CCOC(=O)Cn1cc(C(=O)c2ccccc2F)c2ccccc21	68*	0.3	0.9	0.5	48
Cc1nn(C)c(C)c1P(=S)(c1c(C)nn(C)c1C)N(C)C	6	0.9	0.8	1	2
Clc1ccccc1CN1CCN(c2ccccc2)CC1	99*	0	0.8	0.6	41
CN(C)P1(N(C)C)=Nc2c(c(N)nn2C)C(c2ccccc2)=N1	19	0.8	0.9	0.9	6
Cc1ccc(N2C(=O)/C(=C/c3ccc(CN(CCC#N)S(C)(=O)=O)o3)C(=O)NC2=S)cc1	11	0.9	1.1	0.5	47
Cc1ccccc1-n1c(C)nc2sccc2c1=O	53*	0.5	1	1	5
O=P(/C(=N/O)N1CCOCC1)(N1CCOCC1)N1CCOCC1	-10	1.1	0.8	1.1	-8
